PMC7862700, “An all-to-all approach to the identification of sequence-specific readers for epigenetic DNA modifications on cytosine”

Key:
Test in all cases: DAPPL (digital affinity profiling via proximity ligation, sequencing); 10 mM Tris-HCl pH 7.5, 50 mM NaCl, 1 mM DTT, 4% glycerol, room temperature, 30 min; GST-TFs on glutathione beads, 16-mer random dsDNA library, 0.1% formaldehyde crosslink after washing; high values mean tight binding
[1] = biological target: T1, FLI1 (Homo sapiens, UniProt Q01543 1-452); conditions: protein: recombinant; tags: N-terminal GST; dsDNA, one strand shown
T1 sequence: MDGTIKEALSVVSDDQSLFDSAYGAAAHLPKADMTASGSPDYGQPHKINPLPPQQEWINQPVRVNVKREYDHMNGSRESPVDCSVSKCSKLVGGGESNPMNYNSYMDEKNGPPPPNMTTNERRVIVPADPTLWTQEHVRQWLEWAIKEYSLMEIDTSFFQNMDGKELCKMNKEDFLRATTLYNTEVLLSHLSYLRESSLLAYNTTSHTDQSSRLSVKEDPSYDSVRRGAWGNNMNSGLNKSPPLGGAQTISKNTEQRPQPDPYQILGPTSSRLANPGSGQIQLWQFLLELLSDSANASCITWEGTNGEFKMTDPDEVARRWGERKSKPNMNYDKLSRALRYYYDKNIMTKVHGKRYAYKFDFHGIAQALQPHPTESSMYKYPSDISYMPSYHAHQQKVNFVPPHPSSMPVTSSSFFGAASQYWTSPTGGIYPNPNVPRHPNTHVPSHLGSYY
Procedure, shortened: (§1)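 Binding signal is defined as a hexamer's read frequency for one factor over its frequency for the tag-only sample. To obtain reads, GST-fused human transcription factors were expressed in yeast, captured on glutathione beads, barcoded with DNA and pooled with that sample. Pools met 200 nmole of a 16-mer random double-stranded DNA library in Tris/NaCl/DTT/glycerol buffer for 30 min at room temperature before washing, 0.1% formaldehyde crosslinking, proximity ligation (BsaI/T4 ligase, 1 h, 37 °C), PCR and Illumina NextSeq500 sequencing.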

[2] = biological target: T2, ELK1 (Homo sapiens, UniProt P19419 1-428); conditions: protein: recombinant; tags: N-terminal GST; dsDNA, one strand shown
T2 sequence: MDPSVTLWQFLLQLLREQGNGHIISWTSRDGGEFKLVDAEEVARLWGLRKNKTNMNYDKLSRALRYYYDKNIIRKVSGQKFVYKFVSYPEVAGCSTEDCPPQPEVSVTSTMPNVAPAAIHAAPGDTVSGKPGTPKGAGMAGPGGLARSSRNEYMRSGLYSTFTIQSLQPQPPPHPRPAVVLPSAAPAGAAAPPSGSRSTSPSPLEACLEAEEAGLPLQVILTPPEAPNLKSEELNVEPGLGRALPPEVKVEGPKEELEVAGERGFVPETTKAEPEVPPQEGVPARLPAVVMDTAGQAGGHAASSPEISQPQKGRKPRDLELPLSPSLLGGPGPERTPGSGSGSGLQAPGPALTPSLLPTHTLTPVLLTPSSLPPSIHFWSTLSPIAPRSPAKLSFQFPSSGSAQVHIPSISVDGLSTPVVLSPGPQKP
Procedure, shortened: as §1

[3] = biological target: T3, GABPA (Homo sapiens, UniProt Q06546 1-454); conditions: protein: recombinant; tags: N-terminal GST; dsDNA, one strand shown
T3 sequence: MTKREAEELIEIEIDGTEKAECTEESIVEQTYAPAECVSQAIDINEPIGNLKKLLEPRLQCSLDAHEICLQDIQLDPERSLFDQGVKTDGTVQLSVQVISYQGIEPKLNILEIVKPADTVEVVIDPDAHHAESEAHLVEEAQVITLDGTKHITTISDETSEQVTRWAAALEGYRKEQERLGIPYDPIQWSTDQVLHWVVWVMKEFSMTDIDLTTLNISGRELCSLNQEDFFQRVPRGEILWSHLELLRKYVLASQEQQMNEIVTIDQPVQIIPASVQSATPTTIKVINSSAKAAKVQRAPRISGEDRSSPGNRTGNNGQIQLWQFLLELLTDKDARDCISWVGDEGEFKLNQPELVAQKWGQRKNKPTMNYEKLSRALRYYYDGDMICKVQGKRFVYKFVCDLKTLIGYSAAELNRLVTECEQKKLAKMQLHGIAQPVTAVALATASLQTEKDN
Procedure, shortened: as §1

[4] = biological target: T4, ERG (Homo sapiens, UniProt P11308 1-479); conditions: protein: recombinant; tags: N-terminal GST; dsDNA, one strand shown
T4 sequence: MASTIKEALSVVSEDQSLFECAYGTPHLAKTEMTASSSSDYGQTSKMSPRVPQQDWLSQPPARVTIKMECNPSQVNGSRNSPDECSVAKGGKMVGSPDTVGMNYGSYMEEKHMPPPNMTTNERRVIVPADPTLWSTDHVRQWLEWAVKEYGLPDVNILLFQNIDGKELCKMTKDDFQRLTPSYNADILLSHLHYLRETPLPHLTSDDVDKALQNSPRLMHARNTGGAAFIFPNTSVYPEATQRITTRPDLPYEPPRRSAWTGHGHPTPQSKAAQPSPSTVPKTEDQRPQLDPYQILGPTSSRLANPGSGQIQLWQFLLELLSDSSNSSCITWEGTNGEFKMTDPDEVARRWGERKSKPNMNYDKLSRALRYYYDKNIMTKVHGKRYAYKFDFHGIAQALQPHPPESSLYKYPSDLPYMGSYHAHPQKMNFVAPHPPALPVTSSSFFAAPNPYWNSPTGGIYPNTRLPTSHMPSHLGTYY
Procedure, shortened: as §1

[5] = biological target: ELF1 (Homo sapiens, UniProt P32519 1-619); conditions: protein: recombinant; tags: N-terminal GST; dsDNA, one strand shown
Procedure, shortened: as §1

[6] = biological target: T5, EHF (Homo sapiens, UniProt Q9NZC4 1-300); conditions: protein: recombinant; tags: N-terminal GST; dsDNA, one strand shown
T5 sequence: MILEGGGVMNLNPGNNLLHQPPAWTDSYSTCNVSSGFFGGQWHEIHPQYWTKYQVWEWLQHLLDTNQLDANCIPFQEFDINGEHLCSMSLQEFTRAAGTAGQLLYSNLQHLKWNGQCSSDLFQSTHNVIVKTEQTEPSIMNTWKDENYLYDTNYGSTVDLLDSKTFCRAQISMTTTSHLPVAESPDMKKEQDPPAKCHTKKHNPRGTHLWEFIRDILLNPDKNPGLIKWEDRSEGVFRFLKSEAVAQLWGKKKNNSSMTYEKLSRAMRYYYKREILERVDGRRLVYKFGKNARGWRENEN
Procedure, shortened: as §1

[7] = biological target: SPI1 (Homo sapiens, UniProt P17947 1-270); conditions: protein: recombinant; tags: N-terminal GST; dsDNA, one strand shown
Procedure, shortened: as §1

[8] = biological target: SPIB (Homo sapiens, UniProt Q01892 1-262); conditions: protein: recombinant; tags: N-terminal GST; dsDNA, one strand shown
Procedure, shortened: as §1

[9] = biological target: T6, ELK3 (Homo sapiens, UniProt P41970 1-407); conditions: protein: recombinant; tags: N-terminal GST; dsDNA, one strand shown
T6 sequence: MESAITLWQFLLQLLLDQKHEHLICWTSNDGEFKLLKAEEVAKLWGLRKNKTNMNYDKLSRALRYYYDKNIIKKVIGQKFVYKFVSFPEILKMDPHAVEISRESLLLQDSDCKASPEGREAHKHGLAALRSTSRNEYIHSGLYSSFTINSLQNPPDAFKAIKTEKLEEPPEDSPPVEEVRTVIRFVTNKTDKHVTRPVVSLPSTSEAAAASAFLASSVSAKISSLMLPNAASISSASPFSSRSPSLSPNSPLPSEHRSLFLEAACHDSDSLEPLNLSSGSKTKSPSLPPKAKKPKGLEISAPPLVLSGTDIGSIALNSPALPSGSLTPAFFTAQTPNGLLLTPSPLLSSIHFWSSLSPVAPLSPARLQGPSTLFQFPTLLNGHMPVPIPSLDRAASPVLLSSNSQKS
Procedure, shortened: as §1

[10] = biological target: T7, FEV (Homo sapiens, UniProt Q99581 1-238); conditions: protein: recombinant; tags: N-terminal GST; dsDNA, one strand shown
T7 sequence: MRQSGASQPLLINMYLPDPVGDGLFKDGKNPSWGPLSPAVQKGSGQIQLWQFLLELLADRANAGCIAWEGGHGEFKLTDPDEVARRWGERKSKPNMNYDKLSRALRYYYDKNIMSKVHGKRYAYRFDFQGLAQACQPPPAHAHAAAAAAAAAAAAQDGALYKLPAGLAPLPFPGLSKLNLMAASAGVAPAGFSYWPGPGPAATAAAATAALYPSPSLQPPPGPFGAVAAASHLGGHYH
Procedure, shortened: as §1

[11] = biological target: ETV5 (Homo sapiens, UniProt P41161 1-510); conditions: protein: recombinant; tags: N-terminal GST; dsDNA, one strand shown
Procedure, shortened: as §1

[12] = biological target: HSF1 (Homo sapiens, UniProt Q00613 1-529); conditions: protein: recombinant; tags: N-terminal GST; chain copies: 3; dsDNA, one strand shown
Procedure, shortened: as §1

[13] = biological target: T8, SPIC (Homo sapiens, UniProt Q8N5J4 1-248); conditions: protein: recombinant; tags: N-terminal GST; dsDNA, one strand shown
T8 sequence: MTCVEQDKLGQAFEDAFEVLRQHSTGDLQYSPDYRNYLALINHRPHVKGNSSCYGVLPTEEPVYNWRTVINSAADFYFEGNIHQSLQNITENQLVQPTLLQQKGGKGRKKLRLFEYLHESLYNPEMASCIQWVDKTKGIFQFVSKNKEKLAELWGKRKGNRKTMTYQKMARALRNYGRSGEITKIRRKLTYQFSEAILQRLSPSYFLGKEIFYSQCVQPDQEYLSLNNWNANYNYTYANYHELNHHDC
Procedure, shortened: as §1

[14] = biological target: ELF4 (Homo sapiens, UniProt Q99607 1-663); conditions: protein: recombinant; tags: N-terminal GST; dsDNA, one strand shown
Procedure, shortened: as §1

[15] = biological target: T9, ELK4 (Homo sapiens, UniProt P28324-2 1-405); conditions: protein: recombinant; tags: N-terminal GST; dsDNA, one strand shown
T9 sequence: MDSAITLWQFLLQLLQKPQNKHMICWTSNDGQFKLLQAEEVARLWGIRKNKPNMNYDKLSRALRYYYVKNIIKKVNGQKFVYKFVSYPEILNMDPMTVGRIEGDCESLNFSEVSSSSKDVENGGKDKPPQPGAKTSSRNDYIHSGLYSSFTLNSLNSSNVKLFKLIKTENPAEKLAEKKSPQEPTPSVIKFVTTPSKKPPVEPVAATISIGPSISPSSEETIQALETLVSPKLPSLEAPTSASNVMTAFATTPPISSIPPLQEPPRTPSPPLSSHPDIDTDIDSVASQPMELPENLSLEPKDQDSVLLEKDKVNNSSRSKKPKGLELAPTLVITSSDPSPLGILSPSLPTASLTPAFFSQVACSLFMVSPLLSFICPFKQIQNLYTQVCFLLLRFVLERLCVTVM
Procedure, shortened: as §1

[16] = biological target: T10, ETV2 (Homo sapiens, UniProt O00321 1-342); conditions: protein: recombinant; tags: N-terminal GST; dsDNA, one strand shown
T10 sequence: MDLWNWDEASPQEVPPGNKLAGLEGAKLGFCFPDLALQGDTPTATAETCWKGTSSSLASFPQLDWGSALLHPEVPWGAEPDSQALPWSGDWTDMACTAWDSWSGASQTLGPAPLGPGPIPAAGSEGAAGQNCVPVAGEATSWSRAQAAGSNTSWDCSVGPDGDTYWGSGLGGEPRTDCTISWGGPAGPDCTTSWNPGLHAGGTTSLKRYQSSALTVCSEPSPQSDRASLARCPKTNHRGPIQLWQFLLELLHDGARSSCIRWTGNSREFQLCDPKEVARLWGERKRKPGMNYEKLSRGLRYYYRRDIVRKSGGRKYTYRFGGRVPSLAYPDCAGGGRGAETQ
Procedure, shortened: as §1

[17] = biological target: T11, ELF3 (Homo sapiens, UniProt P78545 1-371); conditions: protein: recombinant; tags: N-terminal GST; dsDNA, one strand shown
T11 sequence: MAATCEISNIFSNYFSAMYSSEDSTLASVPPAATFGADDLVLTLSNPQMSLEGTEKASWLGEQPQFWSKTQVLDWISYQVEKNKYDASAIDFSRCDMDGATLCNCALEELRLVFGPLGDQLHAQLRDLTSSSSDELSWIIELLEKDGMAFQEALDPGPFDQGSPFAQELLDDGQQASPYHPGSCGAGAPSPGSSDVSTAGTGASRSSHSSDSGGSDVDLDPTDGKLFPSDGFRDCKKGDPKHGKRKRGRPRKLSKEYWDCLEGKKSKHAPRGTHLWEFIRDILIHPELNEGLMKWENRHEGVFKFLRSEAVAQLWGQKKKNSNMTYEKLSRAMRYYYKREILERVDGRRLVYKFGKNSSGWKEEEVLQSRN
Procedure, shortened: as §1

[18] = biological target: CRX (Homo sapiens, UniProt O43186 1-299); conditions: protein: recombinant; tags: N-terminal GST; dsDNA, one strand shown
Procedure, shortened: as §1

[19] = biological target: ETV1 (Homo sapiens, UniProt P50549 1-477); conditions: protein: recombinant; tags: N-terminal GST; dsDNA, one strand shown
Procedure, shortened: as §1

Chain of ELF4 (Q99607 whole entry): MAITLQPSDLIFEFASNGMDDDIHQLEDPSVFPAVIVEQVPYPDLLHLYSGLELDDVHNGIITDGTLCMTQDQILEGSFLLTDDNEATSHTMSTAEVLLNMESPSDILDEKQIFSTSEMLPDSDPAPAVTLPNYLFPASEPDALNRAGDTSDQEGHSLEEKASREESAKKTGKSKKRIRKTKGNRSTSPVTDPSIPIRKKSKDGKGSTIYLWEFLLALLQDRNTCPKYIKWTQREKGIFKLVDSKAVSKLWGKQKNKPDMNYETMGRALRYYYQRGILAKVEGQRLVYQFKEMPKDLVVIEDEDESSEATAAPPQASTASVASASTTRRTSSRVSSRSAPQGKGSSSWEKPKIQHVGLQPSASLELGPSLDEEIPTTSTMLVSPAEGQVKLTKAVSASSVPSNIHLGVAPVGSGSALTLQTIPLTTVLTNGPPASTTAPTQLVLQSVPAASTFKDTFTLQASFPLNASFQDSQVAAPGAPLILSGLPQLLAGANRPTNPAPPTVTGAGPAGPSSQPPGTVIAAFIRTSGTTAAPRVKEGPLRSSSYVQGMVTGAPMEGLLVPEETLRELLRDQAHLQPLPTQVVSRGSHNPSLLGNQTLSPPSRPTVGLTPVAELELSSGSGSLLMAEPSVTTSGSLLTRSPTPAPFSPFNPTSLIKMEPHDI
Chain of SPIB (Q01892 whole entry): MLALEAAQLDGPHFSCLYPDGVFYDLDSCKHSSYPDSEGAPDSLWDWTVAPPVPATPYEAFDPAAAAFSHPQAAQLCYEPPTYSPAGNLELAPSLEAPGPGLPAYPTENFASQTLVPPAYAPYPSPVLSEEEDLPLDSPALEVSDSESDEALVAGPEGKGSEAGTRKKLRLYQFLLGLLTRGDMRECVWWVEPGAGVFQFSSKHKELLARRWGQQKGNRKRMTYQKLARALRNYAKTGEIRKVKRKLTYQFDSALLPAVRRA
Chain of ETV1 (P50549 whole entry): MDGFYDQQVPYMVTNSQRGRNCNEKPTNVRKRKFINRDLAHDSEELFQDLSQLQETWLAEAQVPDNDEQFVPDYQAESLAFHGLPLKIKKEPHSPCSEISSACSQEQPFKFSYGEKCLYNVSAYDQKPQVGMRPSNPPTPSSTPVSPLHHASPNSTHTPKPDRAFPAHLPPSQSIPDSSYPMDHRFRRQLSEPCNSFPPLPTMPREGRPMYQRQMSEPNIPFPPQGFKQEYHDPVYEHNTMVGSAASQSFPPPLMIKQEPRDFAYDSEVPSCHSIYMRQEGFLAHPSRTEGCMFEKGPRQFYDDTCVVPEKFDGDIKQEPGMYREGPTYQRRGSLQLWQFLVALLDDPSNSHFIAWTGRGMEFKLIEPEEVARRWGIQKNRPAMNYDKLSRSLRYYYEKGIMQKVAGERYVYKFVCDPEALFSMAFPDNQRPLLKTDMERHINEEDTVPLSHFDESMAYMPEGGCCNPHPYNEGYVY
Chain of ELF1 (P32519 whole entry): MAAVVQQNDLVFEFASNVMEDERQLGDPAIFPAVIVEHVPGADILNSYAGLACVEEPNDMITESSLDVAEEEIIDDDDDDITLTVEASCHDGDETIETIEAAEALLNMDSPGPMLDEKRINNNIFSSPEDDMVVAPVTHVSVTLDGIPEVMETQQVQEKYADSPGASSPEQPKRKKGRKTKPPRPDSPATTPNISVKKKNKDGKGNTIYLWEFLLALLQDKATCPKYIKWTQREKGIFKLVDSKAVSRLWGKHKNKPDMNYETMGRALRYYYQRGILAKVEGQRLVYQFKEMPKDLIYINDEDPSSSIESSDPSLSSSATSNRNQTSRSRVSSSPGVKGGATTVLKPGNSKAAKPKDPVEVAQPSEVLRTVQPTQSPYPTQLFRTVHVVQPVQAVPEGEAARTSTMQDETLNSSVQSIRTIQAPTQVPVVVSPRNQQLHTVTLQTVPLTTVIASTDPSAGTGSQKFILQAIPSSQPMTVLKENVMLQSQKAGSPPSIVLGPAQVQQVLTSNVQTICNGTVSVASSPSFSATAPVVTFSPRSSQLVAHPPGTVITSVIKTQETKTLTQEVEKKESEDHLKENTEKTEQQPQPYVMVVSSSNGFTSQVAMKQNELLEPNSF
Chain of ETV5 (P41161 whole entry): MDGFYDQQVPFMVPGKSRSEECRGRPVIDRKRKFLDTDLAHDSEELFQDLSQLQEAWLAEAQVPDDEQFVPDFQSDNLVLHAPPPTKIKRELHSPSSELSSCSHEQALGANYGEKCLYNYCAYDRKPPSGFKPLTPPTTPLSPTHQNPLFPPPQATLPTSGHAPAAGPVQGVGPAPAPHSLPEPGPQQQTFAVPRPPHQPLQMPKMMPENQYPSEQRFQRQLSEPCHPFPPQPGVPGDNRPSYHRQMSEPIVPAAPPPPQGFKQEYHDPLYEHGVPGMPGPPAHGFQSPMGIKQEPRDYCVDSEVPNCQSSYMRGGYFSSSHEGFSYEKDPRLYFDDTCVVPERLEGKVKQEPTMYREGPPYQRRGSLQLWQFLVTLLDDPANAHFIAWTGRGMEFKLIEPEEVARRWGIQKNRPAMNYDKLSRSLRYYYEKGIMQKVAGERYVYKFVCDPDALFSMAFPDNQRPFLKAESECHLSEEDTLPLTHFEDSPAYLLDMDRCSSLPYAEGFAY
Chain of HSF1 (Q00613 whole entry): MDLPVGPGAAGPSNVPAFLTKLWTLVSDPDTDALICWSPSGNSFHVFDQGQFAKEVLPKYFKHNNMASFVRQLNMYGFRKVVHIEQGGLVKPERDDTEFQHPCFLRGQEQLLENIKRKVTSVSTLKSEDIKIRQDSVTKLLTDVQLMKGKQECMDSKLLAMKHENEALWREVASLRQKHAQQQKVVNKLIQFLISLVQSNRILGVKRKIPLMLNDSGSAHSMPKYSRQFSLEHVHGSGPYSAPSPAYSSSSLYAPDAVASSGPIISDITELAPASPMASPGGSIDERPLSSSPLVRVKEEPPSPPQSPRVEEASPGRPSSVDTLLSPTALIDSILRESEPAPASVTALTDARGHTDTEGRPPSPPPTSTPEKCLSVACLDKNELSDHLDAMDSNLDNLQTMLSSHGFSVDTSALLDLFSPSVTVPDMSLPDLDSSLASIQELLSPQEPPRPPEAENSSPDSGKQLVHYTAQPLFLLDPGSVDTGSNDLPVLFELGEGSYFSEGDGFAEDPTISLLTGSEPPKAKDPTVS
Chain of CRX (O43186 whole entry): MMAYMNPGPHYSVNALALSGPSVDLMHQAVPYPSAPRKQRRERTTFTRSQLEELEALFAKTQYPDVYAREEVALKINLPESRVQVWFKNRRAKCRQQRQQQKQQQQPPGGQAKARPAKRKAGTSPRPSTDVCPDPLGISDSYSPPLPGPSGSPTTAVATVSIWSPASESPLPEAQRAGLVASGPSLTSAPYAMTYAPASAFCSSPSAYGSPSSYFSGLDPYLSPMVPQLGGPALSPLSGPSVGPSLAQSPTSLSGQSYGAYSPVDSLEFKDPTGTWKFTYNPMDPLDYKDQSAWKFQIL

Sequence: CATTCC
- binding signal [1]: 1.29 fold enrichment (6-mer frequency, TF over GST control)
- binding signal [2]: 1.2 fold enrichment (6-mer frequency, TF over GST control)
- binding signal [3]: 1.27 fold enrichment (6-mer frequency, TF over GST control)
- binding signal [4]: 1.25 fold enrichment (6-mer frequency, TF over GST control)
- binding signal [5]: 1.25 fold enrichment (6-mer frequency, TF over GST control)
- binding signal [6]: 1.19 fold enrichment (6-mer frequency, TF over GST control)
- binding signal [7]: 1.25 fold enrichment (6-mer frequency, TF over GST control)
- binding signal [8]: 1.3 fold enrichment (6-mer frequency, TF over GST control)
- binding signal [9]: 1.3 fold enrichment (6-mer frequency, TF over GST control)
- binding signal [10]: 1.21 fold enrichment (6-mer frequency, TF over GST control)
- binding signal [11]: 1.29 fold enrichment (6-mer frequency, TF over GST control)
- binding signal [12]: 1.67 fold enrichment (6-mer frequency, TF over GST control)
- binding signal [13]: 1.11 fold enrichment (6-mer frequency, TF over GST control)
- binding signal [14]: 1.27 fold enrichment (6-mer frequency, TF over GST control)
- binding signal [15]: 1.28 fold enrichment (6-mer frequency, TF over GST control)
- binding signal [16]: 1.31 fold enrichment (6-mer frequency, TF over GST control)
- binding signal [17]: 1.2 fold enrichment (6-mer frequency, TF over GST control)
- binding signal [18]: 1.07 fold enrichment (6-mer frequency, TF over GST control)
- binding signal [19]: 1.19 fold enrichment (6-mer frequency, TF over GST control)
